# Source: PubChem (National Center for Advancing Translational Sciences (NCATS))
# Abeta rescue = A-beta toxicity reversal in yeast. yeast expressing A-beta42, growth rescue, OD600, 48 h; response scale: 0% DMSO, 100% iron-clioquinol control. Potency, µM (highest dose often 46.1 µM), actives largely listed as activators. 410,000 tested, 0.063% active. AID 1347071; note: nearly all actives have a fitted effect of over 55% in size
#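 Yeast growth medium received pinned compounds, then yeast cells expressing toxic A-beta were added; plates incubated at 30 C for 48 hr. Growth read as absorbance at 600 nm, normalized to DMSO and equimolar FeCl3 plus clioquinol controls.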
# Mito fusion act = mitochondrial division inhibition or fusion activation | S. cerevisiae fusion-defective mutant growth rescue, CellTiterGlo 48 h | Potency, µM (series often up to 46.1 µM), inactives show at the top dose growth rescue (activation), most hits filed as activators | 320,000 tested, 0.23% active | AID 485298; note: % of control where 0% means no effect; nearly all actives have a fitted effect of over 45% in size
#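 S. cerevisiae fusion-defective temperature-sensitive mutants (e.g. fzo1-1, mgm1-5) grown 48 h at 37C in YPEG (ethanol/glycerol non-fermentable) medium with 23 nl compound per well; growth rescue read as CellTiterGlo luminescence.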
# FUS suppressor = suppressors of FUS proteinopathy in yeast; S. cerevisiae FUS-expressing, growth rescue, OD600, 24 h; Potency, µM (highest dose often 76.6 µM), actives largely listed as activators; 390,000 tested, 0.24% active; AID 1347120;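 note: plate controls were DMSO vehicle for no effect and reference control for full effect; nearly all actives have a fitted effect of over 55% in size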
#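 Quantitative HTS measuring growth restoration of FUS-toxic yeast. Galactose-induced cells (OD 0.005) were exposed 24hr at 30C to compounds at several concentrations, then absorbance at 600 nm was recorded.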
# TDP-43 yeast inh = rescues yeast growth from TDP-43 toxicity; AID 652104; TDP-43 expressing yeast growth rescue, BacTiter-Glo, 24 h; 410,000 tested, 1.8% active; Potency, µM (doses to about 46.1 µM), for the others: top-dose growth rescue (activation), usual class: activators; note: % of control where 0% means no effect; nearly all actives have a fitted effect of over 50% in size
#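 Yeast expressing TDP-43 (pregrown in raffinose, seeded at OD600=0.02 in galactose medium) exposed to compounds 24 hr at 30 deg C. Growth read by BacTiter-Glo luminescence; rescue of toxicity appears as increased signal.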
# aSyn rescue = alpha-synuclein toxicity inhibition in yeast. Yeast expressing alpha-synuclein, growth rescue, BacTiter-Glo, 24 h. Potency, µM (doses to about 46.1 µM), for the others: at the highest dose growth rescue (activation), hits mostly activators. 370,000 tested, 0.14% active. AID 652106; note: % of control where 0% means no effect; nearly all actives have a fitted effect of over 65% in size
#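 Galactose-induced alpha-syn yeast (OD600=0.02, raffinose-pregrown) + pinned cpd, 24 hr, 30 deg C; growth by BacTiter-Glo luminescence. Growth restoration scores as activation.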
# An asterisk follows results filed as active; i = inactive; ? = inconclusive; / = not tested or not shown. Hits are enriched below; roughly 2.2% of the tested compounds scored in any of these assays. Calls come from the whole dose curve; as a rule, active = well fitted curve in the direction sought with a large enough effect; inconclusive = small, poorly fitted or top-dose-only effect, or another doubt; inactive = no such curve, though single readings can be large; an effect the other way counts as inactive or inconclusive. Potency is the fitted concentration of half-maximal effect.
SMILES,Abeta rescue,Mito fusion act,FUS suppressor,TDP-43 yeast inh,aSyn rescue
COc1ccc(C(=O)Nc2cc(OC)cc(OC)c2)cc1,i,1%,i,29%,-8%
Fc1ccccc1SCc1nnc(-c2ccccc2Br)o1,i,2%,i,22µM*,13%
CCc1c(C)sc(NC(=O)C2CC(c3c(F)cccc3Cl)=NO2)c1C#N (stereo not given),i,-16%,i,20µM*,0%
CSc1ccc(-c2csc(N3CCC(C(N)=O)CC3)n2)cc1,/,/,i,/,/
Cc1nn(-c2cccc(C(F)(F)F)c2)c(Cl)c1/C=N/Nc1cccc(C(=O)O)c1,i,24%,i,?,-14%
O=C(NCc1ccccc1)c1ccccc1,i,/,i,19%,1%
CCOc1ccccc1NC(=O)Cc1noc2ccc(C)cc12,i,/,i,?,/
CSc1nnc(Nc2ccccc2C)s1,i,-6%,i,11µM*,3%
COc1cc(-c2ccno2)ccc1S(=O)(=O)N1CCN(c2ccc(F)cc2)CC1,i,/,i,25%,/
COc1cc(-c2nc(-c3ccccc3)c(-c3ccc(F)cc3)[nH]2)cc2c1OCO2,i,-8%,/,0%,2%
Clc1ccccc1Cn1ccc2ccc(-c3ccc4ccn(Cc5ccccc5Cl)c4c3)cc21,/,/,i,/,/
CCOC(=O)c1cc(S(=O)(=O)N2CCN(c3cccc(C)c3C)CC2)[nH]n1,?,/,?,35µM*,/
CC[C@]1(c2ccccc2)C(=O)N(C(=O)OC)N1C(=O)OC,i,-3%,i,-1%,0%
O=C(O)c1ccc(-c2ccc(O)c(F)c2)cc1,i,-4%,i,16µM*,12%
COc1ccc(C(=O)NCc2ccc3c(c2)CCN3C(=O)c2ccncc2)cc1,i,/,i,23%,/
COc1ccccc1NC(=O)CSc1nnc(COc2ccc(Cl)cc2)o1,i,-5%,i,20%,26%
COc1cc2c(cc1OC)/C(=C/C(=O)c1ccc(F)cc1)NCC2,i,7%,i,10µM*,6%
O=C(O)c1ccc(COc2ccc3ccccc3c2/C=C2/NC(=O)N(c3ccccc3)C2=O)cc1,i,-3%,35µM*,4%,-1%
CCCC(=O)Nc1nc(-c2ccc3c(c2)OCCO3)cs1,i,4%,i,10µM*,-19%
Cc1cccc(OCc2nc(C#N)c(NCc3ccccc3Cl)o2)c1,i,/,i,28µM*,/
O=C(CCl)N1c2ccccc2SCC1c1ccccc1 (stereo not given),i,1%,i,7.9µM*,-2%
COc1ccc(-c2csc3ncnc(N4CCN(c5cccc(OC)c5)CC4)c23)cc1,i,-2%,/,11µM*,-2%
CCOC(=O)[C@]12CCCCC/C=C\1N(CCc1ccc(Cl)cc1)C(=O)[C@H]2CC(=O)NCc1cccc(C(F)(F)F)c1,/,/,i,/,/
Cc1cccc(NC(=O)c2cccc(S(=O)(=O)N(C)C3CCCCC3)c2)n1,i,/,i,20µM*,11%
Cc1c(C(=O)NCc2ccc3c(c2)OCO3)sc(=O)n1Cc1ccc(-c2ccccc2)cc1,i,/,?,23%,-4%
SMILES,Abeta rescue,Mito fusion act,FUS suppressor,TDP-43 yeast inh,aSyn rescue
O=C(c1ccc(F)cc1Cl)N1CCCC(c2nc(-c3cccs3)no2)C1 (stereo not given),/,/,i,/,/
Clc1cccc(Cc2c(-c3ccccc3)nc3c4ccccc4ccn23)c1,i,/,i,11µM*,?
COc1ccc(S(=O)(=O)N(C)C[C@H]2Oc3ccc(NC(=O)Cc4ccccc4)cc3C(=O)N([C@H](C)CO)C[C@@H]2C)cc1,i,/,28µM*,18%,1%
COc1ccccc1NS(=O)(=O)c1ccc2ccccc2c1,i,-22%,i,20µM*,26%
COc1ccc(C)c2sc(N(Cc3cccnc3)C(C)=O)nc12,i,/,i,14%,/
CCn1c(/C(C#N)=C/c2ccccc2Cl)nc2ccccc21,i,-7%,i,18µM*,/
O=C(CSc1nc2ccccc2o1)Nc1ccccc1N1CCOCC1,i,5%,i,14%,16%
O=[N+]([O-])c1cccnc1Sc1ccc(Br)cc1,i,/,i,13µM*,-3%
